The results in this text go back to PubChem BioAssay (NCATS).

This experiment can be described thus: NCATS anti-infectives library activity on HEK293 viability as a counter-qHTS vs the C. elegans viability qHTS (AID 1745854).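 Also: HEK293 cells exposed to compounds for 24 hr before the viability read.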 A digest of the protocol: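 HEK293 cells (1,500/well) exposed 24 hr at 37C to 1:5 titrations, up to 41.7 uM final; counter-screen to a C. elegans viability qHTS. Viability by CellTiter-Glo luminescence after 10 min at room temperature; digitonin as control.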

Inconclusive results are not listed. The source made the active and inactive calls. Calls follow the shape of the dose curve; as a rule, active = well fitted cell-killing curve with a large enough effect; inconclusive = small, poorly fitted or top-dose-only effect; inactive = flat fitted curve, though single readings scatter.

Regarding `COc1cccc(N2CCN(C3=Nc4c(F)cccc4[C@H](CC(=O)O)N3c3cc(C(F)(F)F)ccc3OC)CC2)c1`, the call was inactive.
